# In PubChem BioAssay AID720541 (National Center for Advancing Translational Sciences (NCATS), 2013):
# About 420 (32%) of roughly 1,300 compounds were called active. Another 32% or so got no clear call; they are omitted. Calls come from the whole dose curve; as a rule, active = well fitted inhibition curve with a large enough effect; inconclusive = small, poorly fitted or top-dose-only effect; inactive = no such curve, though single readings can be large or run the other way. This is one part of the list. Entries that show only a call come without a potency.
# Molecular target: C-terminal-binding protein 1 (Homo sapiens) (UniProt Q13363)
# Experiment: qHTS for Inhibitors of the Phosphatase Activity of Eya2: Carboxyl-terminal binding protein (CtBP) Counterscreen for Cherry-picked Compounds; note: nearly all actives have a fitted effect of over 65% in size
# Conditions: purified protein-protein binding, AlphaScreen, 3 h; series mostly up to 46.1 µM
# Procedure, shortened: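 AlphaScreen using 25 nM GST-E1A with 25 nM CtBP-6xHIS; compounds at 2.5 nM–46 uM final, 2 h at room temperature, then donor/acceptor beads (20 ug/mL) for 1 h in the dark. Signal normalized to E1A peptide inhibitor (maximum inhibition) and DMSO.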
# Potency is the fitted concentration of half-maximal effect.
row,Structure (SMILES),Potency
1,CN(C1=C(N2CCCCC2)C(=O)c2ccccc2C1=O)c1ccccc1,1.9 µM (active)
2,CCOc1ccc(Br)cc1S(=O)(=O)NC1CC(C)(C)NC(C)(C)C1,inactive
3,Cc1cc(C)c(C#N)c(Sc2nnnn2-c2ccccc2)n1,inactive
4,COc1ccc(N2CCN(Cc3cc4c(cc3Br)OCCO4)CC2)cc1,12 µM (active)
5,CN(C)c1ccc2nc3ccc(=[N+](C)C)cc-3sc2c1,inactive
6,CCC(=O)N1c2ccc(S(=O)(=O)N3CCN(c4ccc([N+](=O)[O-])cc4)CC3)cc2CC1C (stereo not drawn),inactive
7,CCN1C(=O)c2cccc3c(S(=O)(=O)N(C(C)=O)c4ccc(OC(C)=O)cc4)ccc1c23,12 µM (active)
8,O=C(CNC(=O)c1[nH]cnc1C(=O)N[C@@H](Cc1ccccc1)C(=O)OCc1ccccc1)OCc1ccccc1,inactive
9,COc1ccc(C(=O)Nc2ccc3c(c2)CCCN3C(=O)c2cccs2)c(OC)c1,7.57 µM (active)
10,CS(=O)(=O)c1ccc2nc(NC(=O)c3ccccc3Cl)sc2c1,inactive
11,CC(=O)c1ccc(NS(=O)(=O)c2cccc(C(=O)Nc3ccccc3C(=O)O)c2)cc1,15.1 µM (active)
12,COc1ccccc1N1CCN(C(=O)c2ccc(-c3nc4ccccc4s3)o2)CC1,inactive
13,Cc1nc(NC(=O)c2ccccc2)sc1-c1cc(C(=O)O)nn1Cc1ccccc1,inactive
14,O=C(O)c1ccc(N/N=C/c2cc3cc4c(cc3nc2Cl)OCCO4)cc1,inactive
15,COc1cc(CNCc2ccccn2)ccc1OCC(=O)NC1CCCCC1,inactive
16,N#CC1=C(N)n2c(s/c(=C\c3cccs3)c2=O)=C(C#N)C1c1cccs1 (stereo not drawn),13.5 µM (active)
17,COc1ccc(/C=C/C(=O)Nc2cccc(S(=O)(=O)N3CCOCC3)c2)cc1OC,15.1 µM (active)
18,CC(C(=O)c1ccc(Br)cc1)[n+]1cccc2ccccc21 (stereo not drawn),inactive
19,CN(C)c1ccc(NC(=O)CC(NCc2ccccn2)C(=O)O)cc1 (stereo not drawn),1.07 µM (active)
20,COc1ccc(N(CC(=O)Nc2cccc(C(C)=O)c2)S(=O)(=O)c2ccc(NC(C)=O)cc2)cc1,inactive
21,Cc1cc(C)cc(C(=O)NC(=S)Nc2ccc3c(c2)OCCO3)c1,inactive

row,Structure (SMILES),Potency
1,O=C(CSc1nnc2c(n1)[nH]c1ccccc12)Nc1ccc(S(=O)(=O)Nc2ncccn2)cc1,5.36 µM (active)
2,O=C(O)c1ccc2c(c1)C(=O)N(c1ccc(/C=C/C(=O)c3ccccc3)cc1)C2=O,inactive
3,O=C(Nc1ccccc1)c1ccc2nc(-c3ccco3)c(-c3ccco3)nc2c1,13.5 µM (active)
4,COc1ccc(-c2cn(Cc3ccc4c(c3)C(=O)c3ccccc3C4=O)nn2)cc1,inactive
5,C[C@@H](NC(=O)c1nc[nH]c1C(=O)N[C@@H](Cc1ccccc1)C(=O)OC(C)(C)C)c1ccccc1,inactive
6,Cc1nc(C)c(-c2csc(Nc3ccc(O)c(C(=O)O)c3)n2)s1,15.1 µM (active)
7,N#Cc1c(N)n(-c2cccc(C(=O)O)c2)c2nc3ccccc3nc12,10.7 µM (active)
8,COc1ccc(CC(CC(=O)O)C(=O)Nc2ccc(Cl)c(Cl)c2)cc1 (stereo not drawn),inactive
9,COCCNC(=O)CCC(=O)NNc1nc2ccccc2c2nc(-c3ccccc3)nn12,inactive
10,COc1ccccc1CNC(=O)CSc1ccc(-c2ccccn2)nn1,8.49 µM (active)
11,O=c1cc2oc3cc(O)c(O)cc3c(-c3ccccc3[N+](=O)[O-])c-2cc1O,9.53 µM (active)
12,O=C1C=C(Nc2ccccc2)C(=O)c2ccccc21,4.26 µM (active)
13,Cc1cnc2ccc(I)cc2c1/C=C/c1ccc(N(C)C)cc1,10.7 µM (active)
14,CC(C)(C)C(=O)[C@H]1[C@H](c2ccccc2)[C@@]2(N=C(c3ccccc3)OC2=O)C2c3ccccc3C=NN21 (stereo partly drawn),inactive
15,CC(=O)N1CCN(/[N+]([O-])=N/Oc2ccc([N+](=O)[O-])cc2[N+](=O)[O-])CC1,inactive
16,Cn1c(=O)n(CCO)c(=O)c2c1nc(Br)n2Cc1ccccc1,inactive
17,O=c1[nH]c(SCCOc2ccccc2F)nc2ccccc12,inactive
18,COc1ccc(-c2csc(-c3ccc(C(=O)O)cc3)n2)cc1,inactive
19,CC(C)OCCCNC(=O)c1ccccc1NC(=O)C1=CSCCO1,inactive
20,O=C(CSc1ccc2c(c1)OCCO2)Nc1ccc2c(c1)OCO2,inactive
21,CN1/C(=C\C(=S)NC(=O)c2ccccc2Cl)C(C)(C)c2ccccc21,15.1 µM (active)

row,Structure (SMILES),Potency
1,O=C1c2cccc3cccc(c23)C(=O)N1CCCN1CCN(c2ccc(F)cc2)CC1,inactive
2,Cn1c(=O)c(N)c2c3c(c(Br)ccc31)C(=O)c1ccccc1-2,9.53 µM (active)
3,Cn1nc([N+](=O)[O-])nc1Sc1cccc2cccnc12,2.69 µM (active)
4,CCOc1cc(C(=O)NC(C)CCc2ccccc2)cc(OCC)c1OCC (stereo not drawn),inactive
5,O=C(CSc1ncn[nH]1)N1N=C(c2ccc(Cl)cc2)CC1c1ccco1 (stereo not drawn),inactive
6,Cc1cc(C(=O)O)ccc1-n1c(C)cc(C=C2C(=O)c3ccccc3C2=O)c1C,inactive
7,Cc1cc(NS(=O)(=O)c2ccc(NC(=O)c3cnc(Cl)c(Cl)c3)cc2)nc(C)n1,1.69 µM (active)
8,O=C(CN1C(=O)/C(=C/c2ccco2)SC1=S)Nc1ccc(C(=O)O)c(O)c1,10.7 µM (active)
9,NC(N)=Nc1nc2cc([N+](=O)[O-])ccc2o1,inactive
10,CCSc1nc2ccccc2n1C(=O)c1ccc(S(=O)(=O)N2CCCCC2)cc1,inactive
11,O=C(Nc1ccc(-c2nc3cccnc3s2)cc1)C1CCCO1 (stereo not drawn),inactive
12,Cc1ccc(C(=O)Nc2cccc(-c3nc4ncccc4o3)c2)cc1,inactive
13,CC(=O)Oc1ccc2nonc2c1OC(C)=O,inactive
14,OCCN(Cc1cccnc1)Cc1ccccn1,5.36 µM (active)
15,NCC(=O)Nc1ccc(Cl)cc1C(=O)c1ccc[nH]1,inactive
16,Cc1ccc(-c2nc3ccccc3s2)cc1NC(=S)NC(=O)/C=C/c1ccco1,inactive
17,COc1cc(OC)c(OC)cc1/C=C1\CC(C)C/C(=C\c2cc(OC)c(OC)cc2OC)C1=O (stereo not drawn),inactive
18,Nc1ccccc1C(=O)NNc1c2ccccc2nc2ccccc12,6.75 µM (active)
19,CC(=O)Oc1ccc(C(=O)Nc2cc(NC(=O)c3ccc(OC(C)=O)cc3)cc(C(=O)NC(C)(C)C)c2)cc1,15.1 µM (active)
20,CN(C)CCNc1ccc2ncn3c4ccc(O)cc4c(=O)c1c23,1.9 µM (active)
21,CN(C)C(C)(C)C#CC(O)(c1ccccc1)c1ccccc1,inactive
